In the supplement of paper PMC11732987, “Enantioselective OTUD7B fragment discovery through chemoproteomics screening and high-throughput optimisation” (Communications Chemistry, 2025):

Tests used:
Test in all cases: log2 ratio of Biotin-Ahx-Ub-VS probe labelling (fragment/DMSO); higher = less target engagement (more negative = stronger competition), active = hit call of the paper (q ≤ 0.05, log2 ratio ≤ -1)
Details in all cases: compound concentration: 200 uM; treatment time: 3 h
USP19 = target: T1, USP19 (UniProt O94966)
T1 sequence (whole entry): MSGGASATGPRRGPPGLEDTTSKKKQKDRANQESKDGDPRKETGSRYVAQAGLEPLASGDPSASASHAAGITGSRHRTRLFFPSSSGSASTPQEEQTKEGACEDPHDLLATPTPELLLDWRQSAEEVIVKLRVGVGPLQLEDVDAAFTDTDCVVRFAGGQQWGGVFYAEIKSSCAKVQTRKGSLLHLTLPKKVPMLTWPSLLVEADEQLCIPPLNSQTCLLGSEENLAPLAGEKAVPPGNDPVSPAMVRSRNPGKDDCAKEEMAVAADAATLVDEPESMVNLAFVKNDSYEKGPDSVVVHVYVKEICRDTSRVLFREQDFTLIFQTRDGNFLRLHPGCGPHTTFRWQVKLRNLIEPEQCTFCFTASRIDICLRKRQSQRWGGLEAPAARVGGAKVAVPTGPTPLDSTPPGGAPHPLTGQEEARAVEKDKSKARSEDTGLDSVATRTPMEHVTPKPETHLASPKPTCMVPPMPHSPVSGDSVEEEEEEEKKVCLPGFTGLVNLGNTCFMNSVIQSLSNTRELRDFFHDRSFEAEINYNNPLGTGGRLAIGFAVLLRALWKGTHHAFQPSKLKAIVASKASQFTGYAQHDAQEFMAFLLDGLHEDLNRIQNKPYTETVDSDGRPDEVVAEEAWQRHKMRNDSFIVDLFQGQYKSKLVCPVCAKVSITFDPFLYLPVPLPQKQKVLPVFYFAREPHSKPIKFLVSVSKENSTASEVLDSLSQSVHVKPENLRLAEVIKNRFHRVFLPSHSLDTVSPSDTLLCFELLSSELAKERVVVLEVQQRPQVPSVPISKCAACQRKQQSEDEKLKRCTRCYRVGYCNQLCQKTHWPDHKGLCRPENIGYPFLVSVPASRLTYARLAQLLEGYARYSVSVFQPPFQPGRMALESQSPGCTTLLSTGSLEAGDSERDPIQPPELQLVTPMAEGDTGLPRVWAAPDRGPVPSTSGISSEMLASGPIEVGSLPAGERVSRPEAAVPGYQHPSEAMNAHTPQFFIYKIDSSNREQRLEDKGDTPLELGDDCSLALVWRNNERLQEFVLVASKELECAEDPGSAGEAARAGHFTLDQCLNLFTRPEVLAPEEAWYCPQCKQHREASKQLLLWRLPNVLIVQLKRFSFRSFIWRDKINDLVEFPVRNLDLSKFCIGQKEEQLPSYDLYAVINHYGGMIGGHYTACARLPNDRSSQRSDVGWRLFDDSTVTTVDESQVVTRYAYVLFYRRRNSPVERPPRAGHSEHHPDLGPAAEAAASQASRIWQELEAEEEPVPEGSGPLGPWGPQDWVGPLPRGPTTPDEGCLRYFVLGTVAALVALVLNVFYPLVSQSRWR
In short: (§1)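 Average log2 ratios of fragment over vehicle were obtained by unpaired t-test from global-median-normalised Spectronaut label-free quantities. Proteins with ≥2 unique peptides were included. HEK293T lysate (495 µg per sample) was treated in triplicate with fragment at 200 µM or vehicle for 3 h, then with Biotin-Ahx-Ub-VS at 0.5 µM final for 1 h, and labelled DUBs were NeutrAvidin-enriched and run by diaPASEF LC-MS/MS.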

USP22 = target: T2, USP22 (UniProt Q9UPT9)
T2 sequence (whole entry): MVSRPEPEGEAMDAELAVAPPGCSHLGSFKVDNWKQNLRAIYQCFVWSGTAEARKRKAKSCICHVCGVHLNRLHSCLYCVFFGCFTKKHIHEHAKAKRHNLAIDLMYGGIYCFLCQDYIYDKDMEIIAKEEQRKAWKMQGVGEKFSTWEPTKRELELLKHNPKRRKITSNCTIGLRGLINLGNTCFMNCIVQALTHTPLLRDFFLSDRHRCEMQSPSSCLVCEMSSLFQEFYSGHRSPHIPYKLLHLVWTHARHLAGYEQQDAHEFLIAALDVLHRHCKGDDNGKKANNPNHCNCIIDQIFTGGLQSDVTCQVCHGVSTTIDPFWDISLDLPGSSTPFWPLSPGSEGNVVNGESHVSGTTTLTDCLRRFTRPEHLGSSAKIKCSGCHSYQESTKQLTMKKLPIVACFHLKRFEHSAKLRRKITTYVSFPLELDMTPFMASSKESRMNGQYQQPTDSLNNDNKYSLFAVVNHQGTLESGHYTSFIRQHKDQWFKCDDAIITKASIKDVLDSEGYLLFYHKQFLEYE
In short: as §1

USP24 = USP24 (UniProt Q9UPU5)
In short: as §1

USP25 = target: T3, USP25 (UniProt Q9UHP3)
T3 sequence (whole entry): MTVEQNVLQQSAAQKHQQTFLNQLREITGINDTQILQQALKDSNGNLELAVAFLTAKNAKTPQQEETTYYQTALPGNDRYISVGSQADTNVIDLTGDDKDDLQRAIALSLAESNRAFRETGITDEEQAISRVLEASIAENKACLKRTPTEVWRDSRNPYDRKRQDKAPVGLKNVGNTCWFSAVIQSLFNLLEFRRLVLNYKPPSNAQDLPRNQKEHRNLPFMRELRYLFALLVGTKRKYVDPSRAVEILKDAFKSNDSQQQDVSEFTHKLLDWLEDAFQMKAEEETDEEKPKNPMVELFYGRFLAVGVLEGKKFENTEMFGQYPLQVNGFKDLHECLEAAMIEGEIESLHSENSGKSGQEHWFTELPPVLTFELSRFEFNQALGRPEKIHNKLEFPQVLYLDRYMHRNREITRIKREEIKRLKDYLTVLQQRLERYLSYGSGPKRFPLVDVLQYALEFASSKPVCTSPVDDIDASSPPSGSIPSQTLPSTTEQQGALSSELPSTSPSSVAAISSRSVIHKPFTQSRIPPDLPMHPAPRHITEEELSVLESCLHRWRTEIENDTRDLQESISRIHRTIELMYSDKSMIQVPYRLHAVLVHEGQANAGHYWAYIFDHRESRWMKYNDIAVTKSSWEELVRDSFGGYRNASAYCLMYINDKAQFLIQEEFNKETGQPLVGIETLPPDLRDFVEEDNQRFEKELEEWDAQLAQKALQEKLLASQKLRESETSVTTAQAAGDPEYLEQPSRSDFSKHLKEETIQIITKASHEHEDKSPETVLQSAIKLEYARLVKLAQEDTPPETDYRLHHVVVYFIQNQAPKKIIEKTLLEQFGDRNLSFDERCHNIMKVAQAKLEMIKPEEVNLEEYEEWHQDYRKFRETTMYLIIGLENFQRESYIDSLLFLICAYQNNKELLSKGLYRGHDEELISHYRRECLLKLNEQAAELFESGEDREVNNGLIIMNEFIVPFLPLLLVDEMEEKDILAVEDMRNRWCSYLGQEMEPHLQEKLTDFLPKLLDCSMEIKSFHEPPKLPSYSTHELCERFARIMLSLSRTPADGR
In short: as §1

USP28 = target: T4, USP28 (UniProt Q96RU2)
T4 sequence (whole entry): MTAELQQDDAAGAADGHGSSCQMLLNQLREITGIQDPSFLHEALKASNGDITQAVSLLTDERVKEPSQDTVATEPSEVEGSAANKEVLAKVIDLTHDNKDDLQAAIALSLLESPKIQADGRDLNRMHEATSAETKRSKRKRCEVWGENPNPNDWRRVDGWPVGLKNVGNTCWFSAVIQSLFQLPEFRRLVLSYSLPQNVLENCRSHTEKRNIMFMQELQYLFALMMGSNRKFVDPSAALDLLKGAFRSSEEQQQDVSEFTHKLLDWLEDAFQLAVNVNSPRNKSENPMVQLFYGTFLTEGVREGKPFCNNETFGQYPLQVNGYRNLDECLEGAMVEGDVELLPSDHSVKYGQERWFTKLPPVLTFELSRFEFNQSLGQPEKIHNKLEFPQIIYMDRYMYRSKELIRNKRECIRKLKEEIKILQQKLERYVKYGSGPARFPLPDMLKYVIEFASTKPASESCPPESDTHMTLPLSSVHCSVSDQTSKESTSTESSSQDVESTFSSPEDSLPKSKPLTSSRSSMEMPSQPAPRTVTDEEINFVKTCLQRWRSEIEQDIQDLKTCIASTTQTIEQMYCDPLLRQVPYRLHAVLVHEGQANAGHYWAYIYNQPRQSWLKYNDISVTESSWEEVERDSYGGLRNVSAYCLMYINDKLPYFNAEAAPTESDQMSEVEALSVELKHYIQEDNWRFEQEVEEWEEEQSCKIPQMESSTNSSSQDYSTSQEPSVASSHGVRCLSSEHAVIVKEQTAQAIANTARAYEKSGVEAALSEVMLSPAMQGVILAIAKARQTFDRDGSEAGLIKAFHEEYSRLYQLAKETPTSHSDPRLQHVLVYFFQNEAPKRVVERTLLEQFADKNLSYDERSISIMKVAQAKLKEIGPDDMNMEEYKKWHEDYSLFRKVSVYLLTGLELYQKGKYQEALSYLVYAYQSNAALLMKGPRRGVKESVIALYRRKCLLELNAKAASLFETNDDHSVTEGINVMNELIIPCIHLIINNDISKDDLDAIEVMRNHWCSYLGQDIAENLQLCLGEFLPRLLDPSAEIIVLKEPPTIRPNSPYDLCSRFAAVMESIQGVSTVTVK
In short: as §1

Measured: log2 ratio of Biotin-Ahx-Ub-VS probe labelling

Sequence of USP24 (Q9UPU5 whole entry): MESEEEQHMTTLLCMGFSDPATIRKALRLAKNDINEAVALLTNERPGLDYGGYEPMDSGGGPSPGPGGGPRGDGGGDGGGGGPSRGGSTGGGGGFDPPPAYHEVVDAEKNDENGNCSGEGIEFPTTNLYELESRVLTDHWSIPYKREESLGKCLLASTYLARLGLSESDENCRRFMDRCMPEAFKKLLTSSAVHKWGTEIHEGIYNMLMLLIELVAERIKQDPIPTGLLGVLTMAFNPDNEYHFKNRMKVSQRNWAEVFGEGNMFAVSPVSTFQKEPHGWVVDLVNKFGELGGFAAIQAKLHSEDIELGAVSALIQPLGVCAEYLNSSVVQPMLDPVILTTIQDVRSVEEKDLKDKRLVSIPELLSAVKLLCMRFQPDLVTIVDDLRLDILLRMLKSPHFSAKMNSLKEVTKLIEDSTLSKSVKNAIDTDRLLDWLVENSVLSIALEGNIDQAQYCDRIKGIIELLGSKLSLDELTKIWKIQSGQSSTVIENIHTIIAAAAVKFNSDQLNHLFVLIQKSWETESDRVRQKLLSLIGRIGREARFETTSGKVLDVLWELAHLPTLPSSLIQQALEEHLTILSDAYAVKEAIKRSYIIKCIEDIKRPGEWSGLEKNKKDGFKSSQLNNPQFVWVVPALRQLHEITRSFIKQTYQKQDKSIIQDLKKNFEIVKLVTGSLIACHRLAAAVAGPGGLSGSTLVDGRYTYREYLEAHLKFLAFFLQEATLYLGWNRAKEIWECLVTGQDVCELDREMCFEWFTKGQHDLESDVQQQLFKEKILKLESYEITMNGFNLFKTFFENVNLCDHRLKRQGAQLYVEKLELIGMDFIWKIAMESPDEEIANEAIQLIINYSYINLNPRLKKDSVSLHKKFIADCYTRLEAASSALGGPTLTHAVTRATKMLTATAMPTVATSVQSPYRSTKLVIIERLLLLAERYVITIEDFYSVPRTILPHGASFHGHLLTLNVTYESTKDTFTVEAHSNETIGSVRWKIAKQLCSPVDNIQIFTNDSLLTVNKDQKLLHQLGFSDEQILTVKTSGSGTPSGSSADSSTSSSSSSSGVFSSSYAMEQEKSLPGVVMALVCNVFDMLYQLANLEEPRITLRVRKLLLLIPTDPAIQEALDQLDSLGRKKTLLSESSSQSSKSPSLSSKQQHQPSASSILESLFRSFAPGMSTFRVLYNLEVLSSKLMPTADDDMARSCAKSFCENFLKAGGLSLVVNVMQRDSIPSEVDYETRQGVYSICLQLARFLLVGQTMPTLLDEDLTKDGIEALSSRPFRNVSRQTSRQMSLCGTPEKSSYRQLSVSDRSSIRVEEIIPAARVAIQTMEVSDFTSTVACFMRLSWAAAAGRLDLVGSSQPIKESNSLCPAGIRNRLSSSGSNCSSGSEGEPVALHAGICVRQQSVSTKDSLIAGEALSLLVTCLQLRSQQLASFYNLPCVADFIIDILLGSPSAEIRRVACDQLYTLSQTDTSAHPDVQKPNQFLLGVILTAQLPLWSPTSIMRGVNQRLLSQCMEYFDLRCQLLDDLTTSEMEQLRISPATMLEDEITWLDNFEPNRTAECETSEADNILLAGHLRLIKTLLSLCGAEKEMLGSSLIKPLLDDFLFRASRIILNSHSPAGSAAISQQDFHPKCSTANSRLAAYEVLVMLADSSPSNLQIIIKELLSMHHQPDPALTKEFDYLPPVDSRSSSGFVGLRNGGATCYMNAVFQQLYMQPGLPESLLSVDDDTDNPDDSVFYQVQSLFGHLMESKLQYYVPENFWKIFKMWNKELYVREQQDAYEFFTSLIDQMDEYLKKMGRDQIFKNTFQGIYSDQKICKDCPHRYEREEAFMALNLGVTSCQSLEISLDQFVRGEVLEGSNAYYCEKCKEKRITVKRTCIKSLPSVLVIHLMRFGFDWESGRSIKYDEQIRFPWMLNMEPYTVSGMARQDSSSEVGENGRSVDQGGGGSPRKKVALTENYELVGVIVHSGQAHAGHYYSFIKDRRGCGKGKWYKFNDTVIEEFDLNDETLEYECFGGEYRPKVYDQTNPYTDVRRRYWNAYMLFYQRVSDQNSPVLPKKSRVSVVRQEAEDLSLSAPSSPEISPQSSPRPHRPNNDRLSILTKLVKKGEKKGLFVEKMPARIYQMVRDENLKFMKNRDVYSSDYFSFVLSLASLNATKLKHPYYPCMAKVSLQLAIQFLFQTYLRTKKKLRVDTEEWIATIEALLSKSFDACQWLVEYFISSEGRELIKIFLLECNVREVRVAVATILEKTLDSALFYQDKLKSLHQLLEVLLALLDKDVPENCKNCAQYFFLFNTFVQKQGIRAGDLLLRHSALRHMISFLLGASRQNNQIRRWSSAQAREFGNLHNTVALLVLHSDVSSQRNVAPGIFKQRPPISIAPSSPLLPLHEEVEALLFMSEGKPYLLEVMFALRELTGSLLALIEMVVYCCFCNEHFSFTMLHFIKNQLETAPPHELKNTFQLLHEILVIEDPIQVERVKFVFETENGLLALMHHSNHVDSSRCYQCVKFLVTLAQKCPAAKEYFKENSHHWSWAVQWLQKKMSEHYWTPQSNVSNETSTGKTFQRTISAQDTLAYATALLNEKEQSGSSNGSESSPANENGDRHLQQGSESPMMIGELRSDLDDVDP

Cc1cccn2cc(CCNC(=O)CCl)nc12.Cl
inactive: USP19 -0.279 | USP22 -0.0399 | USP24 -0.29 | USP25 -0.0777 | USP28 -0.334
